Compound activity deposited in PubChem BioAssay by National Center for Advancing Translational Sciences (NCATS).
This is a sample that favours compounds with a hit; in the whole collection about 12% have one here.
G9a block – G9a (human) methyltransferase inhibition. Q96KQ7. G9a H3K9 monomethylation, AlphaScreen, 2 h. Potency, µM (titrated, usually from 102 µM), without a hit: at the top dose activity, negative = inhibition, actives largely listed as inhibitors. actives 8.8% (n = 350,000). AID 504332; further: on the % scale 0 is the no-effect control and ±100 the full control effect; nearly all actives have a fitted effect of over 75% in size
Target sequence (Q96KQ7 913-1193 limits assumed): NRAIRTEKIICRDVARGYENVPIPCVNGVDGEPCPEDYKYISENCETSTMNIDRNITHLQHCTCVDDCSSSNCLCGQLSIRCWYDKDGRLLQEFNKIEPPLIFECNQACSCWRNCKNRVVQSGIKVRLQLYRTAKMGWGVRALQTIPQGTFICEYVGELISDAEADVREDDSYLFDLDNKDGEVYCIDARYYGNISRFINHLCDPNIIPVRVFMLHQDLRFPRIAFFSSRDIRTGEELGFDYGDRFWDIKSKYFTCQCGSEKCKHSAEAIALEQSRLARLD
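G9a (20 nM) preincubated 15 min RT with compounds, then 500 nM biotinylated H3K9 peptide and 20 uM SAM added; 2 h RT reaction. Monomethyl-H3K9 product detected by AlphaScreen with anti-H3K9me1 antibody, streptavidin donor and anti-rabbit IgG acceptor beads.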
HP1b binding inh – inhibitors of HP1-beta chromodomain binding to methylated histone tails; P83916; AlphaScreen HP1-beta / biotin-H3K9me3 peptide binding; Potency, µM (top dose mostly 114 µM), inactives show at the highest dose activity change, negative = inhibition, usual class: inhibitors; actives 0.56% (n = 390,000); further: nearly all actives have a fitted effect of over 70% in size
Target sequence (P83916 whole entry, looked up): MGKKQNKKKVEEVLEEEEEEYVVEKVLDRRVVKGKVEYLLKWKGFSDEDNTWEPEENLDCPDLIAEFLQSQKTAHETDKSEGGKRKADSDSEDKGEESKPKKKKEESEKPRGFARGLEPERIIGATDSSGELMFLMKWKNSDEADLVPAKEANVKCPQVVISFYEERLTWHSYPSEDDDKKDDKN
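Compound inhibition of the preformed complex between 50 nM HP1-beta and 50 nM biotinylated H3K9me3 peptide was read by AlphaScreen. Buffer was PBS pH 7.4 with 0.01% Tween-20. Incubations ran 30 min at room temperature, with 10 ug/mL donor/acceptor beads.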
JMJD2A Tudor inh – JMJD2A Tudor domain (human) inhibition; O75164; AlphaScreen JMJD2A-Tudor / H3K4me3 peptide binding; Potency, µM (titrated, usually from 114 µM), inactives show at the highest dose activity change, negative = inhibition, most hits filed as inhibitors; actives 4.4% (n = 390,000); further: on the % scale 0 is the no-effect control and ±100 the full control effect; nearly all actives have a fitted effect of over 50% in size
BAZ2B inh – blocks human BAZ2B. Q9UIF8. AlphaScreen BAZ2B-H3K14Ac peptide displacement. Potency, µM (titrated, usually from 114 µM), without a hit: at the highest dose activity change, negative = inhibition, actives largely listed as inhibitors. actives 4.4% (n = 360,000). AID 504333; further: on the % scale 0 is the no-effect control and ±100 the full control effect; nearly all actives have a fitted effect of over 60% in size
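Complex of BAZ2B and biotin-H3K14Ac (50 nM apiece) forms over 30 min at RT, then faces library compounds up to 110 uM for another 30 min; AlphaScreen beads added, 20 min dark incubation, luminescence read.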
Sfp inh – Sfp phosphopantetheinyl transferase inhibition. Potency, µM, for the others: largest response in the series, negative = inhibition, usual class: inhibitors. AID 1490. actives 3.5% (n = 310,000). Biochemical Sfp PPTase activity, qHTS. Q9F4F7;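 further: the enzyme is Sfp with the accession as filed and its product quenches rhodamine fluorescence; 0% = enzyme reaction without inhibitor and -100% = no enzyme wells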
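Sfp 15 nM + cpd, 15 min RT; start w/ rhodamine-CoA 5 uM, BHQ-2-YbbR 12.5 uM (final); 50 mM Hepes pH 7.6, 10 mM MgCl2, 0.01% NP-40, 0.01% BSA; read 525/598 nm at 0 and 30 min.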
* = called active by the depositor; ? = inconclusive; nt = no result shown; [ ] = remark or other dose. The call rests on the fitted dose curve; in most records, active means well fitted curve in the direction sought with a large enough effect; inconclusive means small, poorly fitted or top-dose-only effect, or another doubt; inactive means no such curve, though single readings can be large; an effect the other way counts as inactive or inconclusive. Potency means the concentration at half of the fitted maximal effect.

SMILES	G9a block	HP1b binding inh	JMJD2A Tudor inh	BAZ2B inh	Sfp inh
CCCOc1ccc(N2C(=O)CC(NCc3cccnc3)C2=O)cc1 (configuration not stated)	nt	6%	-17%	1%	1%
CCOc1ccc(C2CC(=O)NC(SCC(=O)OC)=C2C#N)cc1 (configuration not stated)	71µM*	36%	-11%	9%	10%
COc1ccc(S(=O)(=O)Oc2ccc3c(c2)O/C(=C\c2cccnc2)C3=O)cc1	40µM*	-24%	?	?	-5%
COC(=O)[C@@H]1C2CC3c4[nH]c5cc(OC)ccc5c4CCN3CC2C[C@H](OC(=O)c2cc(OC)c(OC)c(OC)c2)C1OC (some centres not stated)	?	nt	nt	nt	-17%
CCc1cc(C(=O)Nc2nc(-c3ccccn3)cs2)sc1C	-8%[12.7 µM]	28%	?	71µM*	nt
Nn1c(Cc2ccccc2F)nnc1SCCOc1ccc(Cl)cc1	-45%[59 µM]	38%	-5%	-3%	-3%
COC(=O)C(Cc1ccccc1)P(=O)(c1ccccc1)c1ccccc1 (configuration not stated)	-6%	11%	3%	2%	-6%
C/C(Cl)=C/Cn1c(SCC(C)C)nc2c1c(=O)[nH]c(=O)n2C	50µM*	10%	9%	8%	-15%
O=C(NCc1ccccc1)c1sc(=S)n2c1[nH]c(=O)c1ccccc12	28µM*	-22%	?	45µM*	8%
COc1ccccc1C1Nc2cccc3cccc(c23)N1	?	?	50µM*	50µM*	56µM*
O=C(CN(CC1CCCO1)S(=O)(=O)c1ccc(S(=O)(=O)NCC2CCCO2)cc1)Nc1ccccc1 (configuration not stated)	5%[59 µM]	14%	-3%	-24%	11%
O=C(CCCNC(=O)c1ccc(Cl)cc1)Nc1ncccc1O	16%	21%	-18%	?	14%
Cc1ccc2nc(NC(=O)C3CC(=O)N(Cc4ccco4)C3)sc2c1 (configuration not stated)	-50%	12%	-20%	-37%	13%
CCOC(=O)c1sc(NC(=O)c2cc(-c3ccccc3C)nc3ccccc23)c(C#N)c1C	1.6µM*	6.3µM*	-34%[11.4 µM]	-7%	45µM*
Cc1coc2cc3oc(=O)ccc3cc12	-3%	23%	-16%	6%	12%
COc1ccc(S(=O)(=O)c2c(O)c3ccc(C(=O)Nc4ccc(F)cc4F)cc3[nH]c2=O)cc1	?	66%	-10%	?	29%
O=C(O)CSc1nnc(CNc2cccc(C(F)(F)F)c2)n1Cc1ccco1	19%[59 µM]	45%	-16%	?	40µM*
COc1ccc(N2C(=O)CC(Sc3ncccc3C(=O)O)C2=O)cc1 (configuration not stated)	?	43%	-1%	2%	12%
COc1cc(O)c(C(CCN2CCCC(C)C2)c2ccc(N(C)C)cc2)c(OC)c1 (configuration not stated)	?	?	25µM*	40µM*	-7%
S=c1[nH]nc(-c2ccco2)n1C1CCCCC1	2µM*	?	3.2µM*	-12%	-20%
C=C1CCC[C@]2(C)C[C@H]3OC(=O)C(CNCC(OC)OC)[C@H]3CC12 (some centres not stated)	79µM*	-11%	-22%	-16%	8%
CC(=O)N(C)C1=C(O)c2ccccc2C(=O)C1=O	79µM*	11%	-29%	?	2%
Cc1cc(N2CCC(C(=O)Nc3ccc(F)cc3C)CC2)n2nc(C)c(-c3ccc(Cl)cc3)c2n1	1%[59 µM]	30%	0%	-5%	nt
COc1cc(CN(C(=O)c2ccccc2)c2ccccn2)cc(OC)c1OC	1%[59 µM]	27%	-10%	-7%	nt
O=C(O)c1cc(N(Cc2ccccc2O)Cc2ccccc2O)ccc1O	nt	-28%	50µM*	nt	56µM*
SMILES	G9a block	HP1b binding inh	JMJD2A Tudor inh	BAZ2B inh	Sfp inh
CC1Oc2ccccc2C=C1/C=N\NC(=O)c1cccnc1 (configuration not stated)	23%	60%	13%[57.1 µM]	3%	6%
Oc1ccc(-c2cnns2)c(O)c1	7.1µM*	?	0.79µM*	-24%	56µM*
CC(=O)c1ccc(OCCCC(=O)n2nnc3ccccc32)cc1	-12%[59 µM]	-15%	79µM*	-1%	-5%
CCOc1ccc(NC(=O)N2CCN(c3nnc(C)c4c(C)n(-c5ccccc5)nc34)CC2)cc1	6%[59 µM]	-15%	-8%	-7%	nt
O=C(NCc1ccco1)c1ccc2nc3sc4c(c3c(=O)n2c1)CCCC4	?	nt	nt	2%	10µM*
COc1ccc(N2CCN(C(=O)c3cnn(-c4ccc(F)cc4)c3-n3cccc3)CC2)cc1	?	8%	-33%	-28%	nt
CC(=O)Nc1ccc(Br)c2ccccc12	-1%	33%	-17%	-34%	1%
[O-]c1n[n+](-c2ccc(Cl)cc2)cc2ccccc12	35µM*	4%	14µM*	-10%	12%
O=C(O)CCCC(=O)NNc1ncnc2ccccc12	0%[59 µM]	10%	3.2µM*	8%	-27%
COc1ccccc1-n1c(CNC(=O)c2ccc(S(=O)(=O)N3CCCCC3)cc2)n[nH]c1=S	22µM*	20%	8.9µM*	-16%	3%
CCCC[C@@H]1C[C@H]1C(NC(=O)c1cccnc1)c1ccc(Cl)cc1 (some centres not stated)	nt	nt	nt	nt	18%
CC(=O)c1ccc(C(=O)NC2CCCN(Cc3ccccc3F)C2)cc1 (configuration not stated)	nt	41%	-7%	0%	-1%
CCOc1ccccc1Nc1nc(-c2sc(NC(=O)c3ccc([N+](=O)[O-])cc3)nc2C)cs1	?	nt	nt	?	-2%
Nc1ccccc1C(=O)N=Nc1[nH]c(N)c2ccccc12	8%[59 µM]	31%	79µM*	35µM*	6%
Cc1c([N+](=O)[O-])cc(N2C(=O)C=CC2=O)cc1[N+](=O)[O-]	nt	35µM*	22µM*	nt	nt
CCCNC(=O)C1CCC(Cn2c(=O)c3sccc3n(Cc3cccc(OC)c3)c2=O)CC1 (configuration not stated)	16%[59 µM]	71%	-1%	1%	nt
CCCn1c(C)nc2c(NCCN(C)C)nc(C)nc21	nt	nt	nt	nt	1%
Cc1noc(C)c1-c1ccc2ncnc(NCc3ccc(Br)cc3)c2c1	nt	nt	-28%	nt	4%
CC(OC(=O)c1ccc(Cl)c([N+](=O)[O-])c1)C(=O)N1CCN(Cc2ccccc2)CC1 (configuration not stated)	-6%[12.7 µM]	4%	-33%	-11%	nt
CCCCNC(=S)NCCN1CCN(C(=S)NCCCC)CC1	0%	33%	-13%	-37%	15%
CN(C)c1cccc(C(=O)NCc2ccccc2Cl)c1	-47%	-2%	?	50µM*	-5%
CC1=C(C(=O)Nc2cc(C(=O)N3CCN(c4cccc(C)c4)C(C)C3)ccc2C)SCCO1 (configuration not stated)	35µM*	-7%	?	?	6%
O=C(O)c1ccccc1OC(=O)C12CC3CC(CC(C3)C1)C2	nt	24%	-4%	-12%	19%
Cc1cc(/C=C2/C(=N)N3C(=NC2=O)SN=C3S(C)(=O)=O)c(C)n1-c1ccccc1F	50µM*	-12%	?	45µM*	-4%
O=C(COc1ccc(S(=O)(=O)N2CCOCC2)cc1)N1CCN(c2ccccc2)CC1	50%	1%	-23%	0%	15%
O=C(CN1C(=O)c2ccccc2C1=O)NCC(=O)Nc1ccccc1	nt	11%	-8%	nt	nt
